High-throughput results (PubChem)
NR5A2 inv ag – inverse agonists of human LRH-1 (NR5A2); O00482; 0.13% of 360,000 active; HEK293T StAR-luciferase reporter, LRH-1 transfected, 24 h; inhibition, % at 3.6 µM;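 active = inhibition above the mean inhibition of all tested compounds plus 3 SD, cut at about 73% in these data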
SRC2 inh – inhibits human steroid receptor coactivator 2; 0.17% of 370,000 active; Q15596; HEK293 GAL4-SRC2 luciferase reporter, luminescence; inhibition, % at 9 µM; AID 651957;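 active = inhibition above the mean inhibition of all tested compounds plus 3 SD, set per campaign, cut at about 52% in these data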
SRC3 inh – human NCOA3 inhibition; HEK293 GAL4-SRC3 luciferase reporter, luminescence; inhibition, % at 3.6 µM; 0.17% of 360,000 active;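 active = inhibition above a per-campaign cutoff, the mean of all compounds plus 3 SD, cut at about 60% in these data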;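 also: higher means less SRC3-driven luciferase light from the GAL4 reporter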
COUP-TFII inh – inhibitors of human COUP-TFII (NR2F2); HEK293T NGFI-A luciferase reporter, luminescence; inhibition, % at 8.6 µM; 0.7% of 370,000 active; AID 686940;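 active = inhibition above a per-plate cutoff, mean inhibition of test wells between control levels plus 3 SD, cut at about 38% in these data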;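 also: cells cotransfected with COUP-TFII expression vector driving the NGFI-A reporter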
NCOA1 inh – inhibitors of human steroid receptor coactivator 1 (SRC1); inhibition, % at 3.6 µM; HEK293 GAL4-SRC1 luciferase reporter, luminescence; AID 588354; 0.12% of 360,000 active; Q15788;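 active = inhibition above the campaign mean plus 3 SD, with each screening campaign given its own cutoff, cut at about 60% in these data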
Gal4-VP16 ctr – VP16 inhibition counter-screen for COUP-TFII | shares compounds with COUP-TFII inh | HEK293 Gal4-VP16 luciferase reporter, luminescence | inhibition, % at 8.5 µM | 25% of 2,500 active; in the data active = inhibition above about 13%
NR2F2 inh conf – COUP-TFII (NR2F2) inhibition, confirmation assay. shares compounds with COUP-TFII inh. HEK293 NGFI-A luciferase reporter, luminescence. inhibition, % at 8.5 µM. 45% of 2,500 active;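 active = mean inhibition over three repeats above a set limit taken from the earlier primary screen, cut at about 38% in these data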
Of the large screens only hits and unclear results are named; the others gave an inactive call (follow-up assays come after a bar, where shown). Shown are actives, neighbours in structure and some others; about 0.81% of the full set was active somewhere.

c1ccc2cc3[nH]c(CNc4nc(N5CCOCC5)nc5c4ncn5-c4ccsc4)nc3cc2c1	COUP-TFII inh 63 (no result: NR5A2 inv ag, SRC2 inh, SRC3 inh, NCOA1 inh) | Gal4-VP16 ctr inactive | NR2F2 inh conf 42
COc1cccc(CN(C)CC(=O)Nc2cccc(S(=O)(=O)N(C)c3ccccc3)c2)c1OC	none
CCOC(=O)[C@@]12CCCC3=C1N(CCC3)C(=O)[C@H]2CC(=O)N1CCC(c2ccccc2)CC1	none (no result: NR5A2 inv ag, SRC3 inh, NCOA1 inh)
COc1ccc([N+](=O)[O-])cc1NC(=O)C(C)c1ccccc1 (centres undefined)	none
CCOC(=O)CC[C@H]1CC[C@]2(CCCN(S(C)(=O)=O)C2)O1	none (no result: NR5A2 inv ag, SRC3 inh, NCOA1 inh)
Clc1ccc(OCCN2CCN(c3ncnc4sccc34)CC2)cc1	COUP-TFII inh 70.2 | Gal4-VP16 ctr inactive | NR2F2 inh conf 63.5
O=S1(=O)c2ccc(N3CCN(Cc4ccccc4F)CC3)cc2Oc2ccccc2CN1Cc1cn(Cc2cccc(C(F)(F)F)c2)nn1	none (no result: NR5A2 inv ag, SRC3 inh, NCOA1 inh)
C(=NN1CCCCCC1)c1cccc2ccccc12	none
C=C1C(=O)c2sccc2C(c2ccc(OC)c(OC)c2)C1COC(C)=O (centres undefined)	SRC2 inh 84, COUP-TFII inh 89
CCOc1cc(C=NN2CCN(Cc3ccc(C)cc3)CC2)ccc1O	none (no result: NR5A2 inv ag, SRC3 inh, NCOA1 inh)
COc1ccccc1CC(=O)Nc1cccc(S(=O)(=O)N2CCOCC2)c1	none
CN=c1scc(-c2ccccc2F)n1/N=C/c1ccc(O)c(O)c1O	none
Cc1ccc(NC(=O)OC2CC3CC2[C@H]2CCCCN2C3)cc1 (some centres undefined)	none (no result: NR5A2 inv ag, SRC3 inh, NCOA1 inh)
Cc1nc(NCCc2cnc[nH]2)c2oc3ccccc3c2n1	none
O=C(c1ccncc1)c1ccc(N2CCN(C3CC(=O)N(Cc4cccs4)C3=O)CC2)cc1 (centres undefined)	COUP-TFII inh 38 | Gal4-VP16 ctr inactive | NR2F2 inh conf inactive
COC(=O)[C@]12C[C@H](CC(=O)NCC34CC5CC(CC(C5)C3)C4)C(=O)N(Cc3ccco3)C1=C[C@H](COCc1ccccc1)O[C@@H]2C	none (no result: NR5A2 inv ag, SRC3 inh, NCOA1 inh)
CC(=O)N1c2ccc(S(=O)(=O)N3CCC(C(=O)N4CCN(c5cc(Cl)ccc5C)CC4)CC3)cc2CC1C (centres undefined)	COUP-TFII inh 43 | Gal4-VP16 ctr inactive | NR2F2 inh conf inactive
COc1ccc(-c2cc(C)nc(SCc3cccc(C(=O)O)c3)n2)cc1	none
Cn1nnnc1SCc1nc2scc(-c3ccc(Cl)cc3)c2c(=O)[nH]1	COUP-TFII inh 46 | Gal4-VP16 ctr inactive | NR2F2 inh conf inactive
CCC(Sc1nc(=O)cc(N)n1-c1cccc(C)c1)C(=O)Nc1cc(C)on1 (centres undefined)	COUP-TFII inh 43 | Gal4-VP16 ctr inactive | NR2F2 inh conf inactive
COc1ccc(Cl)cc1NS(=O)(=O)c1cccc(C(=O)NC2CCN(Cc3ccccc3)CC2)c1	COUP-TFII inh 47.7 | Gal4-VP16 ctr 16.7 | NR2F2 inh conf inactive
O=C(CCCN1C(=O)/C(=C/c2cccs2)SC1=S)NNC(=O)c1ccncc1	none
COc1ccc(NC(=O)C2CCN(c3nc(-c4ccc(OC)cc4)no3)CC2)cc1	none
S=C(NCc1ccc(Cl)cc1)NC1CCN(Cc2ccccc2)CC1	COUP-TFII inh 52 | Gal4-VP16 ctr inactive | NR2F2 inh conf inactive
O=C(Nc1ccc(C(O)(C(F)(F)F)C(F)(F)F)cc1)c1c(F)cccc1F	none (no result: NR5A2 inv ag, SRC2 inh, SRC3 inh, NCOA1 inh)
Cn1cccc1CC(=O)NN=C/C=C\c1ccco1	none (no result: NR5A2 inv ag, SRC3 inh, NCOA1 inh)
O=S(=O)(NCc1ccncc1)c1ccc(F)c(F)c1	none
C[n+]1c2n(c3ccccc31)N=C(c1ccc(Cl)cc1)CS2	COUP-TFII inh 54 | Gal4-VP16 ctr inactive | NR2F2 inh conf inactive
COCC(C)n1c(C)cc(C(=O)COC(=O)c2cnc(Cl)c(Cl)c2)c1C (centres undefined)	none
CCN1/C(=C/c2ccc3cc(C)ccc3[n+]2CC)Sc2ccccc21	NR5A2 inv ag 96, COUP-TFII inh 86, NCOA1 inh 65 | Gal4-VP16 ctr inactive | NR2F2 inh conf 79
C=CC[n+]1c(-c2ccc(Cl)cc2Cl)csc1Nc1c(C)n(C)n(-c2ccccc2)c1=O	COUP-TFII inh 46 | Gal4-VP16 ctr inactive | NR2F2 inh conf 40
O=C(Nc1nc2c(s1)CCCC2)c1ccc(S(=O)(=O)N2CCCc3ccccc32)cc1	COUP-TFII inh 50 | Gal4-VP16 ctr inactive | NR2F2 inh conf inactive
Cn1c(SCC2CCCCC2)nnc1-c1ccco1	none (no result: NR5A2 inv ag, SRC3 inh, NCOA1 inh)
Cc1cccc(C)c1NC(=O)c1cc(S(=O)(=O)N2CCc3ccccc32)cn1C	none
O=C(c1ccc(Oc2ccc([N+](=O)[O-])cc2Cl)cc1)N1CCCC1	none
C[C@H]1O[C@@H](O[C@H]2[C@@H](O)C[C@H](O[C@H]3[C@@H](O)C[C@H](O[C@H]4CC[C@@]5(C)[C@H](CC[C@@H]6[C@@H]5C[C@@H](O)[C@]5(C)[C@@H](C7=CC(=O)OC7)CC[C@]65O)C4)O[C@@H]3C)O[C@@H]2C)C[C@H](O)[C@@H]1O	NR5A2 inv ag 102, SRC2 inh 61, SRC3 inh 91, COUP-TFII inh 80, NCOA1 inh 87 | Gal4-VP16 ctr 48 | NR2F2 inh conf 77
COC(=O)C1CCCCN1C(=O)c1cc(COc2cccc3cnccc23)on1 (centres undefined)	COUP-TFII inh 61 | Gal4-VP16 ctr inactive | NR2F2 inh conf 59
C=CCN(C(=O)CSc1nc2[nH]ncc2c(=O)n1-c1ccccc1OC)c1ccccc1	COUP-TFII inh 41.7 | Gal4-VP16 ctr inactive | NR2F2 inh conf inactive
O=S1(=O)c2ccccc2-c2c(nnn2Cc2ccccc2)CN1C1CC1	none (no result: NR5A2 inv ag, SRC3 inh, NCOA1 inh)
CCOc1cc(C(=S)N2CCOCC2)ccc1OS(=O)(=O)c1ccc(NC(C)=O)cc1	COUP-TFII inh 48 | Gal4-VP16 ctr inactive | NR2F2 inh conf inactive
COC(=O)c1ccc(NC(=O)c2sc3nc(-c4ccccc4)cn3c2C)cc1	none
Cc1ccccc1Nc1nc(NCc2ccco2)c2ccccc2n1	none
CCc1ccc(/C=C2/SC(=S)N(CCC(=O)NCCCN3CCOCC3)C2=O)cc1	none
CC1Cc2cc(S(=O)(=O)N3CCN(c4ccc(Cl)cc4)CC3)ccc2N1C(=O)C1CC1 (centres undefined)	none
Cc1c(P(=S)(c2ccccc2)c2ccccc2)[n+]2ccccc2n1C/C=C/c1ccccc1	COUP-TFII inh 38 | Gal4-VP16 ctr inactive | NR2F2 inh conf inactive
COC(=O)[C@]12C[C@H](CC(=O)N3CCN(C(=O)c4ccco4)CC3)C(=O)N(CCC3=CCCCC3)C1=C[C@H](C(C)(C)C)O[C@@H]2C	none (no result: NR5A2 inv ag, SRC3 inh, NCOA1 inh)
O=C1CC(N2CCOCC2)=NC(=O)N1c1ccc(Br)cc1	none (no result: NR5A2 inv ag, SRC3 inh, NCOA1 inh)
C=CCNC(=O)Nc1ccc2c(c1)[C@@]1(CC(=O)N(CC(C)C)C1c1ccccc1)C(=O)N2C (some centres undefined)	none (no result: NR5A2 inv ag, SRC3 inh, NCOA1 inh)
OC(c1ccc(-c2ccccc2)cc1)c1ncc(-c2ccccc2)[nH]1 (centres undefined)	COUP-TFII inh 57 | Gal4-VP16 ctr inactive | NR2F2 inh conf inactive
Cc1cc(/C=C2\SC(=S)N(C)C2=O)c(C)n1-c1ccc(O)cc1	SRC2 inh 73, SRC3 inh 81, COUP-TFII inh 84, NCOA1 inh 80 | Gal4-VP16 ctr 68 | NR2F2 inh conf 98
Cc1nn(C)c(C)c1CNC(=O)c1cnn2c1NC(c1ccccc1)CC2C(F)(F)F (centres undefined)	none
CC(=O)CSc1ccc(-c2nc3cc(C)c(C)cc3[nH]2)cn1	SRC2 inh 63, COUP-TFII inh 54 | Gal4-VP16 ctr inactive | NR2F2 inh conf inactive
